Screens (PubChem)
VACV E9 pol inh = inhibitors of vaccinia virus processive DNA synthesis (E9 polymerase); AID 493162; in vitro processive DNA synthesis, absorbance read-out; active compounds read low; actives 0.94% (n = 46,000); normalized absorbance, % (concentration not given with the values); in the data active means normalized absorbance mostly below about 85%, no sharp cut-off; inactive means mostly above about 86%
* = called active by the depositor. The entries come from a sample that favours hits as a whole.

SMILES	VACV E9 pol inh
CCCC(C(=O)O)N1C(=O)/C(=C/c2ccc(C)cc2)SC1=S (stereo not drawn)	96
CO/N=C(/C(=O)NC1C(=O)N2C(C(=O)O)=C(COC(N)=O)CSC12)c1ccco1 (stereo not drawn)	95
S=c1[nH]c(-c2ccccc2)c(-c2ccccc2)o1	62*
Cc1ccc(N)c(C(O)(C(F)(F)F)C(F)(F)F)c1	102
CNC(=O)COc1ccc(-c2nn(C)c(=O)c3ccccc23)cc1	76*
CN1CCN(c2cc(-c3ccncc3)nc3ccccc23)CC1	83
CCN(CCO)c1ccccc1	101
CN(C)c1ccc(N/C=C2/CCCC2=O)cc1	100
O=C(CC1Oc2ccccc2NC1=O)Nc1cc(Cl)cc(Cl)c1 (stereo not drawn)	102
CCOC(=O)N1CCN(C(=O)c2ccc3c(c2)sc2nc(-c4ccc(OC)cc4)cn23)CC1	99
Cc1cc(NC(=O)c2ccc(C(=O)c3ccccc3)cc2)no1	96
CC1(C)Cc2cccc(OC(=O)c3cncc(Br)c3)c2O1	101
C=CCn1c2ccccc2c2nc3ccccc3nc21	92
Fc1ccc(CSc2c[nH]c3ccccc23)cc1	92
Cc1ccc2oc(=O)c3cc(C(=O)NCCN4CCCCC4C)sc3c2c1 (stereo not drawn)	62*
O=S(=O)(c1ccc(Br)cc1)c1ccc(Br)cc1	103
COc1cccc(NC(=O)CSC2=C(C#N)C(c3ccccc3F)C3=C(CCCC3=O)N2)c1 (stereo not drawn)	113
CC(C)CCNC(=O)c1ccc2c(=O)n3c(nc2c1)CCCCC3	100
CCN(CC)CC(O)Cn1c2ccccc2c2ccccc21 (stereo not drawn) (tested in a mixture with another compound)	76*
CC(=C(C#N)C#N)c1ccc(Br)cc1	99
Nc1scc[n+]1CC(=O)N1CCCc2ccccc21	100
Cc1c(CC(=O)O)c(=O)oc2c(C)c3occ(-c4ccc(Br)cc4)c3cc12	65*
CCc1cccc(NCC(O)Cn2nnnc2-c2ccccc2)c1 (stereo not drawn)	101
NC(=O)Cn1cc(/C=C2/C(=O)NC(=O)N(C3CCCCC3)C2=O)c2ccccc21	100
Cc1nn(-c2ccccc2)c2sc(C(=O)NC(C)C)cc12	82
SMILES	VACV E9 pol inh
Cc1[nH]c2ccccc2c1SCCNC(=O)Cc1ccccc1	100
COc1cc2nc(-n3nc(C)cc3C)n3nc(-c4ccccc4)nc3c2cc1OC	93
Cc1c2c(cc3c4c(c(=O)oc13)CCCC4)CN(CCc1ccc(F)cc1)CO2	106
CC(C)(C)c1cc(/C=C2\SC(=S)NC2=O)cc(C(C)(C)C)c1O	98
Oc1c(Cl)cc(Cl)cc1C=Nc1ccc2n[nH]nc2c1	102
Cc1ccc(Cc2ccc(Cl)nn2)cc1	82
O=C(NCCn1ccc2ccccc21)c1ccccc1	97
O=C1OC(c2ccccc2F)=N/C1=C\c1cccc(C(F)(F)F)c1	96
Oc1ccc(Br)cc1C=NCC1CCCO1 (stereo not drawn)	75*
O=C(O)CSc1nnc(-c2ccco2)n1Cc1ccccc1	98
CC1(C)CN(c2cccc(C(=O)c3cn(-c4ccc(C(F)(F)F)cc4)nn3)c2)C1=O	116
O=C(O)CCCC(=O)Nc1ccc(-c2nc3ccccc3[nH]2)cc1	60*
CCn1c(NCc2ccccn2)nc2ccccc21	113
O=C1NC(=O)/C(=C\C=C\c2ccccc2)S1	55*
COC(=O)c1ccccc1C(=O)c1ccccc1	92
CCN(CC)S(=O)(=O)c1ccc(/C=C/C(=O)Nc2ccccc2C)cc1	105
CC(/C=C1\SC(=S)N(CCC(=O)N2CCN(C)CC2)C1=O)=C\c1ccccc1	100
CC(=O)OC1CC(C)(C)N(OC(=O)c2ccc(-n3cnnn3)cc2)C(C)(C)C1	100
CC1CCCCN1C(=O)CSc1ccc2ccccc2c1 (stereo not drawn)	73*
CCCC(=O)Nc1nnc(SCC(=O)N2CCc3ccccc32)s1	100
O=C(CCCC(=O)c1ccccc1)Nc1ncn[nH]1	73*
CCc1ccc2c(c1)c1nc3ccccc3nc1n2CC	100
OC(CN(Cc1ccccc1)Cc1ccccc1)Cn1c2ccccc2c2ccccc21 (stereo not drawn)	101
COc1ccc(CCNC(=O)c2cc3ccccc3s2)cc1OC	97
CSc1sc2ccccc2[n+]1C	102
SMILES	VACV E9 pol inh
COc1ccccc1NC(=O)CCCN1C(=O)/C(=C\c2ccco2)SC1=S	97
O=C1N[C@H](C(=O)O)C1Cc1ccccc1 (stereo partly drawn)	99
CNC(=O)C12CC3CCC(CC(C3)C1)C2	95
CCCC(=O)Nc1cccc(N)c1	101
N#Cc1c(N)nc(SCc2ccccc2)c(C#N)c1-c1ccccc1	83*
Brc1ccccc1[C@@H]1Nc2ccccc2[C@@H]2C=CC[C@@H]21	100
C(=C/c1ccccc1)/CN1CCN(Cn2nnc3ccccc32)CC1	99
Cc1ccc(C=Nc2cccc3ccccc23)cc1	100
O=C(O)CCC(=O)Nc1cccc(O)c1	100
CCOc1ccc(-n2nnnc2-c2ccccn2)cc1	75
Cc1ccc(NCc2cccc3c2CN(CC2CCCO2)C3)cc1 (stereo not drawn)	100
O=C(NCO)c1ccccc1	102
Nn1c2ccccc2n2cc(-c3ccccc3)nc12	102
CN(C)c1ccc(C2/C(=C(/O)c3ccc(Cl)cc3)C(=O)C(=O)N2Cc2ccccc2)cc1 (stereo not drawn)	100
CC1(C)CC(NC(=O)/C=C/c2ccc(F)cc2)CC(C)(C)N1	89
OC(CNC1CCCC1)Cn1c2ccccc2c2ccccc21 (stereo not drawn)	80*
COc1ccc(OC)c(NC(=O)c2cccnc2)c1	100
CNc1nc(N2CCc3ccccc32)ncc1F	56*
Clc1cccc(OCCN2CCN(c3ccccc3)CC2)c1	100
Cn1c(=O)oc2cc(S(=O)(=O)NCCCN3CCN(c4cccc(Cl)c4)CC3)ccc21	102
CC(C)c1nc2ccccc2n1CC(=O)N(c1ccccc1)C(C)C	92
C[C@@]1(C(=O)O)CC[C@]2(C)CC[C@]3(C)C4=CC=C5C=C(O)C(=O)C=C5[C@]4(C)CC[C@@]3(C)[C@@H]2C1	77*
CN1CC(=O)N/C1=N/C(=O)Nc1ccc2c(c1)N(C)C(=O)CS2	103
N#CC1=C(SCc2ccccc2)SC(c2ccccc2O)NC1=O (stereo not drawn)	50*
c1ccc(CCn2c3ccccc3c3nc4ccccc4nc32)cc1	96
SMILES	VACV E9 pol inh
CCOC(=O)c1c(NC(=O)/C=C\C(=O)O)sc(C)c1-c1ccccc1	63*
CCOC(=O)c1cc(-c2ccnn2S(=O)(=O)c2cccc(C(F)(F)F)c2)on1	69*
CCC1SC(=Nc2ccc(C)cc2)NC1=O (stereo not drawn)	100
Cc1ccc(-c2nnc(Nc3ccc(S(N)(=O)=O)cc3)c3ccccc23)cc1S(N)(=O)=O	98
O=c1cc(-c2ccccc2)oc2cc(O)cc(O)c12	100
Cc1[nH]c2ccccc2c1SCC(N)=O	100
COc1ccc2c(ccc(/C=C3\Sc4ccccc4N3C)[n+]2C)c1	20*
O=C(O)c1ccccc1SCC(=O)N1CCCC1	90
O=C(COc1ccccc1)Nc1cc(S(=O)(=O)C(F)(F)F)ccc1Cl	103
CCn1c(=O)c(C(C)Nc2ccco2)c(O)c2ccccc21 (stereo not drawn)	100
O=S(=O)(Nc1ccccc1Cl)c1ccc2nc(-c3ccccc3)[nH]c2c1	104
Cc1ccc(C)c(NC(=O)c2ccco2)c1	103
CCOC(=O)N1CCN(C(=O)c2cc(Nc3ccc(OC)cc3OC)nc3ccccc23)CC1	97
O=c1c2oc3ccccc3c2n(Cc2ccccc2)c(=O)n1Cc1ccccc1	101
O=C(c1ccccn1)C1CC1c1ccccc1 (stereo not drawn)	100
CC(=O)OCC1=C(C(=O)O)N2C(=O)[C@@H](NC(=O)CCCC(N)C(=O)O)C2SC1 (stereo partly drawn)	88
Cc1c(C)c(C)c(CSC2=NCC(C)N2)c(C)c1C (stereo not drawn)	79
Cc1ccc(Nc2ccc3noc4c3c2C(=O)c2ccccc2-4)cc1	100
CCSC1=C(C#N)C(=O)NC(/C=C/c2ccccc2)S1 (stereo not drawn)	108
Cn1c2ccccc2c2nnc(SCCCC(=O)c3ccc(F)cc3)nc21	100
